# Assay outcomes: PubChem BioAssay, National Center for Advancing Translational Sciences (NCATS)
# KinaseGlo FLuc: blocks Kinase-Glo luciferase, a counter-screen artifact; Potency, µM (top dose mostly 38.3 µM), without a hit: at the top dose activity change, negative = inhibition, usual class: inhibitors; 200,000 tested, 0.28% active; Q27757; Kinase-Glo luciferase, ATP luminescence, 8 min; AID 1379; also: % is scaled to controls: 0 for no effect and ±100 for the full control effect; nearly all actives have a fitted effect of over 60% in size
#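 Luminescence was the read-out, taken after 8-minute incubation at ambient temperature. Luciferase turned over luciferin with 10 uM ATP in imidazole pH 7.2 buffer containing KCl, MgCl2, Tween 20 and BSA.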
# SMN2 splice enh: enhancers of SMN2 splice variant expression; HEK293 SMN2-luciferase splicing reporter, luminescence, 30-36 h; Potency, µM (series often up to 46.1 µM), for the others: at the highest dose activity change, positive = activation, most hits filed as activators; 210,000 tested, 2.8% active; AID 1458; also: % of control where 0% means no effect; nearly all actives have a fitted effect of over 55% in size
#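 qHTS luciferase splicing reporter: luminescence rises when SMN2 exon 7 is included in transfected HEK293 cells. Compound exposure lasted 30-36 h at 37C, with 4.5 mM final sodium butyrate as control, followed by a ONE-Glo read.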
# FLuc counter: counter-screen for miR-21 project: firefly luciferase inhibitors or activators; 360,000 tested, 6.9% active; Potency, µM (highest dose often 57.5 µM), for the others: top-dose activity change, negative = inhibition, hits mostly inhibitors; purified FLuc, Km substrates, luminescence inhibition; P08659;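 also: plate controls were vehicle for no effect and reference inhibitor for full effect; nearly all actives have a fitted effect of over 55% in size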
# Target sequence (P08659 whole entry, looked up): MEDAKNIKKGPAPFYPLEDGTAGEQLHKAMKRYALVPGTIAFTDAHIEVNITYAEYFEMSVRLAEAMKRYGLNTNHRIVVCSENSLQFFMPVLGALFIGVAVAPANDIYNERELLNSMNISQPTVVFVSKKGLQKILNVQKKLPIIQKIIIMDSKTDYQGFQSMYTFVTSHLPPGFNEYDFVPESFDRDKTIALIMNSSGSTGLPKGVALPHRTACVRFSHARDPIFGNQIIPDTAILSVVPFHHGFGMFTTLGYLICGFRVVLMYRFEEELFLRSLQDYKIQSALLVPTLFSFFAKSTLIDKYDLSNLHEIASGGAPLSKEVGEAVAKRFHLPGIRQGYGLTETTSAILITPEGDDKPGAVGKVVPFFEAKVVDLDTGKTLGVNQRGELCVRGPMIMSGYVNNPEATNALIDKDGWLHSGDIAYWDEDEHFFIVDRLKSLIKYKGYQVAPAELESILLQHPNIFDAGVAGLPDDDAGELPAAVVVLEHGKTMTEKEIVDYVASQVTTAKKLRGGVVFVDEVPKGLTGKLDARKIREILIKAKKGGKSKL
#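 Purified P. pyralis luciferase, 10 nM final, with Km-level 10 uM D-luciferin and 10 uM ATP in 50 mM Tris acetate pH 7.5, 10 mM Mg acetate, 0.01% Tween-20, 0.05% BSA; 6-point qHTS titration about 60 µM downward; luminescence read.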
# NPC1 promoter act: activates the NPC1 promoter; Huh7 NPC1 promoter luciferase reporter, 24 h; Potency, µM (top dose mostly 9.22 µM), for the others: top-dose activation, actives largely listed as activators; 320,000 tested, 2.4% active; also: % of control where 0% means no effect; nearly all actives have a fitted effect of over 60% in size
#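 NPC1 promoter–luciferase Huh7 cells; 24 h compound; luminescence.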
# Rab9 promoter act: activators of Rab9 promoter; Huh7 Rab9 promoter-luciferase reporter, luminescence, 24 h; Potency, µM (top dose mostly 9.22 µM), for inactives: top-dose activation, negative = inhibition, actives largely listed as activators; 320,000 tested, 2.8% active; AID 485297; also: % of control where 0% means no effect; nearly all actives have a fitted effect of over 60% in size
#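 Measured in stably transfected Huh7 cells bearing a Rab9 promoter–luciferase construct: 24 h compound treatment at 37 °C, followed by luminescence detection.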
# ELG1 genotox: inducers of genotoxicity in HEK293T ELG1-luciferase cells | 330,000 tested, 1.3% active | HEK293T ELG1-luciferase reporter, luminescence, 16 h | AID 504466 | Potency, µM (titrated, usually from 46 µM), for the others: at the top dose activity change, positive = activation, most hits filed as activators; also: % of control where 0% means no effect; nearly all actives have a fitted effect of over 60% in size
#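 Cells (2,000/well) expressing the ELG1-luciferase fusion are dosed by pin tool and kept 16 hr at 37 °C, 5% CO2. Signal comes from ONE-Glo luciferase reagent after 30 min at room temperature.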
# Active calls of the source: *; ? = inconclusive; . = no result given; [ ] = dose if it differs, or a comment. An excerpt weighted towards active compounds, which were near 7.4% of everything screened. Calls follow the shape of the dose curve; as a rule, active = well fitted curve in the direction sought with a large enough effect; inconclusive = small, poorly fitted or top-dose-only effect, or another doubt; inactive = no such curve, though single readings can be large; an effect the other way counts as inactive or inconclusive. Potency is read from the fitted curve at half-maximal effect.
SMILES,KinaseGlo FLuc,SMN2 splice enh,FLuc counter,NPC1 promoter act,Rab9 promoter act,ELG1 genotox
COc1cccc(/C=C/C(=O)c2ccc(NC3=NCCCS3)cc2)c1,-7.0%,-26.3%,10.7µM*,-3.1%,1.3%,?
CCN(CCCNC(=O)c1ccc(Sc2ccc(F)cc2)c(NC(C)=O)c1)c1ccccc1,.,.,-24.4%,.,.,.
C/C(=N/NC(=O)c1ccccn1)c1c[nH]c2ccccc12,.,.,5.36µM*,2.24µM*,3.55µM*,10.3µM*
C=CCn1c(C)cc(C(=O)COC(=O)[C@@H](NC(=O)c2ccccc2Cl)C(C)C)c1C,?,-2.1%,0.151µM*,?,?,?
CCC(=O)Nc1ccc(-c2nnc3c4ccccc4c(C)nn23)cc1,.,8.0%,0.3%,.,.,.
N#CC1(c2ccc(NC(=O)c3ccccc3)cc2)CCCC1,?,14.1µM*,1.35µM*,0.282µM*,0.398µM*,?
O=c1oc2cc(O)ccc2c2ccccc12,-2.5%,-11.7%,-4.8%,0.5%,-2.2%,16.2%
Cc1ccc(C2C3=C(CC(C)(C)CC3=O)N(CCN3CCOCC3)C3=C2C(=O)CC(C)(C)C3)cc1,-2.6%,-7.6%,-9.1%,-3.4%,3.55µM*,-1.9%
CCOCCc1nn2c(=O)cc(COC(=O)C(CC)c3ccccc3)nc2s1 (configuration not stated),.,.,-4.2%,.,.,.
Cc1ccc(C(=O)COC(=O)CCC(=O)Nc2ccccc2Cl)cc1[N+](=O)[O-],-1.1%,20.2%,0.1%,-0.5%,6.0%,-1.0%
Cc1ccccc1-c1nc2ccccc2[nH]1,-22.7%,11.2µM*,16.9µM*,?,?,?
Cc1ccc(-n2c(C)cc(C(=O)COC(=O)c3c(C)noc3C)c2C)cc1,-12.4%,-4.7%,3.38µM*,?,?,13.1%
CCC(C(=O)Nc1ccc2c(c1)OCCO2)n1nnc2ccccc2c1=O (configuration not stated),.,.,13.5µM*,3.16µM*,?,?
COc1ccc(-n2c(SCC(=O)Nc3cc(C)cc(C)c3)nc3c(oc4ccccc43)c2=O)cc1,.,0.0%,-0.9%,.,.,.
CC(=O)N1CC=CC1(CC(C)C)C(=O)O (configuration not stated),0.0%,-2.3%,.,.,.,.
CCOc1cccc(C(=O)Nc2nccs2)c1,-4.2%,?,15.1µM*,?,?,?
Cc1nc2c(C)cccc2cc1C(=O)N/N=C/c1ccc(C(=O)O)cc1,-4.0%,2.8%,16.9µM*,0.8%,0.3%,0.4%
COc1ccccc1NC(=O)c1ccccc1NC(=O)c1ccccc1,.,-7.8%,15.1µM*,.,.,.
Cc1cc(O)c(C=Nc2ccc(N3CCOCC3)cc2)c(C)c1Cl,.,.,4.78µM*,0.4%,5.0%,-1.1%
COc1ccc(-c2nn(-c3ccccc3)cc2C(=O)NCC2CCCO2)cc1 (configuration not stated),.,.,?,0.3%,3.3%,-6.0%
O=C(NCc1cccc(Cl)c1)C1CCCN(c2nn3cc(-c4ccc(F)cc4)nc3s2)C1 (configuration not stated),.,.,9.53µM*,.,.,.
COc1cccc(C(=O)NOCc2ccccc2)c1OC,.,.,26.9µM*,?,?,?
CCOc1ccc(S(=O)(=O)Nc2cccc(OC)c2)c2cccnc12,.,-6.2%,-9.4%,.,.,.
CCC(=O)N/N=c1/sc2ccccc2n1C,0.0%,7.3%,1.8%,-0.9%,-3.6%,-1.0%
O=S(=O)(Cc1cc(-c2ccccc2)no1)c1ccccc1,2.1%,?,26.9µM*,?,?,?
SMILES,KinaseGlo FLuc,SMN2 splice enh,FLuc counter,NPC1 promoter act,Rab9 promoter act,ELG1 genotox
O=C(CN1C(=O)c2cccnc2Sc2ccccc21)Nc1cc(F)ccc1F,.,.,-5.2%,.,.,.
O=S(=O)(Nc1ccc(N2CCCCC2)cc1)c1ccc(F)cc1F,.,.,-2.3%,1.9%,-2.7%,0.3%
COc1ccccc1N1CCN(CC2CN3C(=O)N(C)c4ccccc4C3=N2)CC1 (configuration not stated),.,-7.5%,.,.,.,.
COc1ccc2[nH]c(-c3cccc(F)c3)cc(=O)c2c1,-0.3%[39.9 µM],11.2µM*,15.1µM*,22.3%,-6.1%,13µM*
CCc1ccc(OCC(=O)O/N=C(\N)c2ccncc2)cc1,.,.,?,15.4%,13.6%,?
Cc1ccn2cc(-c3cccc(NC(=O)C(C)C)c3)nc2c1,-11.5%,14.1µM*,6.01µM*,24.6%,?,?
